Bioassay records (PubChem BioAssay)
Rows were chosen to be rich in hits. Some 10% of all compounds tested hit in one or more screens of this group.
HP1b binding inh – HTS for Inhibitors of HP1-beta Chromodomain Interactions with Methylated Histone Tails. Chromobox protein homolog 1 (Homo sapiens), P83916. Potency, µM (highest dose often 114 µM), most hits filed as inhibitors. AlphaScreen HP1-beta / biotin-H3K9me3 peptide binding. 0.56% of 390,000 active; further: nearly all actives have a fitted effect of over 70% in size
Target sequence (P83916 whole entry, looked up): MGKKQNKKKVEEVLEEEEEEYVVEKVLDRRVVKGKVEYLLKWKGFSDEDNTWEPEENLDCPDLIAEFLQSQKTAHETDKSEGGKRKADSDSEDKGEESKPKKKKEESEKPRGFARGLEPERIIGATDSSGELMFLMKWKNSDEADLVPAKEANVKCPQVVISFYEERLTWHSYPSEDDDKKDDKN
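AlphaScreen: HP1-beta (50 nM) preformed 30 min with biotin-H3(1-18)K9me3 peptide (50 nM) in PBS pH 7.4, 0.01% Tween-20. Compound added for 30 min at RT, then streptavidin donor/nickel chelate acceptor beads (10 ug/mL) for 30 min.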
JMJD2A Tudor – qHTS Assay for Inhibitors of JMJD2A-Tudor Domain; Lysine-specific demethylase 4A (Homo sapiens), O75164; AlphaScreen JMJD2A-Tudor / H3K4me3 peptide binding; Potency, µM (series often up to 114 µM), usual class: inhibitors; 4.4% of 390,000 active; further: nearly all actives have a fitted effect of over 50% in size
BAZ2B inh – qHTS Assay for Inhibitors of BAZ2B; Bromodomain adjacent to zinc finger domain protein 2B (Homo sapiens), Q9UIF8; AlphaScreen BAZ2B-H3K14Ac peptide displacement; Potency, µM (series often up to 114 µM), usual class: inhibitors; 4.4% of 360,000 active; further: nearly all actives have a fitted effect of over 60% in size
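AlphaScreen displacement of biotin-H3(5-23)K14Ac peptide (50 nM final) from BAZ2B (50 nM final) in PBS pH 7.4, 0.01% Tween-20; complex preformed 30 min RT, then compounds (top 110 uM) 30 min RT, beads 20 min dark.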
Six1-Eya2 inh – qHTS Assay for Inhibitors of the Six1/Eya2 Interaction; AlphaScreen GST-Six1/His-Eya2 binding, biochemical; stronger effect = lower value; 0.56% of 360,000 active; activity change, % (concentration not given with the values); in the data active means activity change below about -65%; inconclusive means mostly about -30% to -63%
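AlphaScreen luminescence read after one hour at 37 °C in darkness. Pin-transferred compounds met GST-Six1 and His-Eya2 protein (5X stock 250 nM/500 nM) plus glutathione donor and Ni-chelate acceptor beads (5X, 50 ug/mL).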
G9a block – qHTS Assay for Inhibitors of Histone Lysine Methyltransferase G9a; Histone-lysine N-methyltransferase EHMT2 (Homo sapiens), Q96KQ7; G9a H3K9 monomethylation, AlphaScreen, 2 h; Potency, µM (top dose mostly 102 µM), most hits filed as inhibitors; 8.8% of 350,000 active; AID 504332, 2011; further: nearly all actives have a fitted effect of over 75% in size
Target sequence (Q96KQ7 913-1193 limits assumed): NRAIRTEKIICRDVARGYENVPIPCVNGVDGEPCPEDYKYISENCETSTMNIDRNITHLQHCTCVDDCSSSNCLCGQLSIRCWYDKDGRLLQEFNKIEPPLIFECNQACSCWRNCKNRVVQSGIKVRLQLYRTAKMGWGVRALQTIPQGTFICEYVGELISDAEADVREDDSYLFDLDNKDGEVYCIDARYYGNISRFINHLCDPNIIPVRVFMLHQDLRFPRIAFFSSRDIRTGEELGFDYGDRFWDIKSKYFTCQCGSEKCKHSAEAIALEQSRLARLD
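AlphaScreen detection with an anti-monomethyl H3K9 antibody quantified product after a 2 h room-temperature reaction containing 500 nM biotinylated H3K9 peptide, 20 µM SAM and 20 nM enzyme, which had been preincubated 15 min with compound.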
CtBP-E1A inh – qHTS Assay for Inhibitors of the CtBP/E1A Interaction | activity change, % (test concentration not listed) | CtBP / adenovirus E1A interaction (AlphaScreen) | 0.49% of 340,000 active | AlphaScreen GST-E1A/His-CtBP binding, 1536-well; stronger effect = lower value; in the data active means activity change below about -65%; inconclusive means mostly about -30% to -63%
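In 5 uL wells, 23 nL compound meets equimolar GST-E1A and His-CtBP (5X stock 125 nM each) for 2 h, 37 °C. Beads (5X, 50 ug/mL) then 1 h, 37 °C, dark.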
Numbers stand for hits; – = inactive; ? = inconclusive; · = not tested or not shown; ! = not confirmed by another sample; [ ] = dose if it differs, or a comment. Unless noted, the call rests on the fitted dose curve; in most records, active means well fitted inhibition curve with a large enough effect; inconclusive means small, poorly fitted or top-dose-only effect; inactive means no such curve, though single readings can be large or run the other way.

SMILES | HP1b binding inh | JMJD2A Tudor | BAZ2B inh | Six1-Eya2 inh | G9a block | CtBP-E1A inh
CC(C)c1ccc(Nc2ncnc3c2c(-c2ccccc2)cn3-c2ccccc2)cc1 | – | – | – | · | – | ·
COc1cc(C2/C(=C(/O)c3ccc(F)cc3)C(=O)C(=O)N2CCCC(=O)O)ccc1O (centres undefined) | – | ? | 56µM | – | · | –
N#CCSc1ccccc1NC(=O)COc1ccc(-c2nnco2)cc1 | – | – | ? | – | – | –
Cc1ccc(NC(=O)CN2C(=O)/C(=C3\SC(=S)N(C4CCS(=O)(=O)C4)C3=O)c3ccccc32)cc1 (centres undefined) | – | – | – | – | 50µM | –
Cc1cccc(NC(=O)CN2C(=O)/C(=C3\SC(=S)N(CC4CCCO4)C3=O)c3ccccc32)c1 (centres undefined) | – | – | – | – | – | ·
Cc1cccc(N2CCN(CC(=O)NCC3CCCCC3)CC2)c1C | ? | 5µM | 50µM | – | 28µM | –
CCCc1cc(C(=O)NNC(=S)NCC2CCCO2)cs1 (centres undefined) | – | – | – | – | – | –
COc1cc(NC(=O)c2cc3ccccc3cc2O)c(OC)cc1Cl | – | – | – | – | –[12.7 µM] | ·
Cc1cccc(C)c1-n1c(C)cc(/C=N/NC(=O)c2ccncc2)c1C | – | ? | ? | – | ? | –
CN(N=Nc1ccc([N+](=O)[O-])cc1)c1ccccc1 | – | – | ? | – | ? | ·
CCCC(C)NS(=O)(=O)c1ccccc1 (centres undefined) | – | – | – | – | – | –
O=[N+]([O-])c1ccc(/C=N/Nc2nc(N3CCCCCC3)nc(N3CCCCCC3)n2)o1 | – | ? | ? | – | 10µM | –
CCCCCCCCCCCCCC(=O)N[C@H](C)[C@@H](O)c1ccccc1 | · | · | · | · | – | ·
O=C(N/N=C/c1ccc([N+](=O)[O-])cc1)c1cc(C2CC2)[nH]n1 | – | – | – | – | 79µM | –
CCOc1ccc(NC(=O)CN(C)C(=O)c2ccc3[nH]c4c(c3c2)CC(C)CC4)cc1OCC (centres undefined) | ? | ? | ? | ? | 35.5µM | –
Cc1oc(-c2ccc(C(=O)NCc3ccc(N(C)C)cc3)cc2)nc1COc1ccccc1 | – | – | – | · | – | ·
COc1ccc(CNC(=O)c2cc3c(C)nc4ccccc4c3o2)c(OC)c1 | – | – | – | ? | – | –
Cc1ccc(NC(=O)CN(C)C(=O)COC(=O)c2ccc(Cl)cc2O)cc1 | – | – | – | – | –[12.7 µM] | –
C=C1CCC2[C@](C)(CO[C@@H]3O[C@H](CO)[C@@H](O)[C@H](O)[C@H]3O)CCC[C@@]2(C)[C@@H]1CCC1=CCOC1=O (some centres undefined) | – | – | – | – | –[12.7 µM] | –
COc1ccc(N2CCN(Cc3nc(N)nc(N4CCCc5ccccc54)n3)CC2)cc1 | ? | 50µM | 11µM | – | 45µM | –
O=C(/C=C/c1ccc(OCc2cccc(Cl)c2)cc1)N1CCOCC1 | – | – | – | – | – | –
Cc1ccc(/C=C/C(=O)N2CCN(S(=O)(=O)c3c(C)c(C)cc(C)c3C)CC2)o1 | ? | 79.4µM | ? | – | 7.94µM | –
CCN(C(=O)COC(=O)CNC(=O)C1CCCCC1)c1ccccc1 | – | – | – | – | – | –
O=C(c1ccccc1)c1ccc(OCCCN2CCCCC2)cc1 | – | 7.9µM | 32µM | – | 8.9µM | –
CCc1ccccc1N(C)S(=O)(=O)c1ccc2[nH]cc(C(=O)NCCOC)c(=O)c2c1 | – | – | – | · | – | ·
SMILES | HP1b binding inh | JMJD2A Tudor | BAZ2B inh | Six1-Eya2 inh | G9a block | CtBP-E1A inh
C=CCn1c(CNc2ccccc2)nnc1SCC(=O)N/N=C/c1ccc(O)cc1O | ? | – | ? | -88 | – | -81
O=S(=O)(c1cccc(-c2csc(-c3cccnc3)n2)c1)N1CCCCC1 | – | – | – | – | –[2.33 µM] | –
Cc1cc2c(s1)c1cnn(Cc3cc(C(F)(F)F)cc(Cl)c3F)c(=O)c1n2C | · | – | · | · | · | ·
CC(=O)Nc1ccc(NC(=O)CCCCCN2C(=O)c3ccccc3C2=O)cc1 | – | – | – | – | – | –
Brc1ccc(-c2nn3c(-c4ccco4)nnc3s2)o1 | – | ? | 50µM | ? | 14µM | ?
CC1=NN(C(N)=S)C(=O)C1N=Nc1ccc(Cl)cc1 (centres undefined) | ? | ? | – | – | 70.8µM | –
CN1CCN(c2ncc3c(n2)CCN(Cc2cc(Br)cs2)C3)CC1 | – | 56µM | ? | · | ? | ·
CO/N=C/c1ccc(N2CCN(C(=O)c3ccc(F)cc3)CC2)c([N+](=O)[O-])c1 | – | ? | ? | – | 44.7µM | –
O=S(=O)(c1ccccc1)N1N=C(c2ccc(Br)cc2)CC1c1ccco1 (centres undefined) | – | 16µM | – | – | ? | –
Fc1ccc(N2CCN(Cc3cn[nH]c3-c3ccccc3)CC2)cc1 | – | – | – | – | 71µM | –
O=C(Cc1ccc(Cl)cc1)Nc1ccccc1C(=O)N1CCCC1 | – | – | – | – | · | –
COc1ccc(CNc2oc(COc3ccccc3Cl)nc2C#N)cc1 | – | – | ? | – | –[12.7 µM] | –
CCCC(NC(=S)NCC1CCCO1)C12CC3CC(CC(C3)C1)C2 (centres undefined) | – | ? | – | – | 13µM | ·
COc1ccc(OC)c(N=C(C)C2=C(O)COC2=O)c1 | – | – | – | – | 3.55µM | –
O=C1NC(=S)N(C(=O)c2ccc(F)cc2)/C1=C/c1ccccc1 | – | 40µM | 45µM | – | 10µM | –
CNC(=S)N(Cc1ccc(OC)cc1)Cc1cc2cc(C)ccc2[nH]c1=O | – | – | – | – | – | –
CCO/C=C1\C(=O)N(c2ccccc2)C(=O)c2ccccc21 | – | – | ? | – | 25.1µM | –
Cc1cc(Cl)ccc1NC(=O)Cn1nc(C)c2c(C)n(-c3ccccc3)nc2c1=O | – | – | 56µM | · | – | ·
O=C1Nc2ccc(I)cc2/C1=C/c1cc(Br)c(O)c(Br)c1 | · | · | · | · | 21.2µM | ·
COc1ccc(Cl)cc1NC(=O)COC(=O)CC(C)(C)CC1=NS(=O)(=O)c2ccccc2N1 | – | – | – | · | – | ·
Cc1nnc(NC(=O)CN2C(=O)c3ccccc3S2(=O)=O)s1 | – | – | – | – | 50µM | –
Cc1ccc(CN2CCN(CC(=O)N/N=C/c3ccc(C)o3)CC2)cc1 | – | – | – | – | – | ·
O=C(NCc1ccccc1Cl)c1ccc(NC(=O)c2nsc3ccccc23)cc1 | – | – | – | · | – | ·
CC(=NNc1nc2ccccc2o1)c1cc2ccccc2cn1 | – | 10µM | · | -93 | · | -66
CC(C)CCNC(=O)CC1Nc2c3ccccc3nc(=S)n2C1=O (centres undefined) | – | – | – | – | 56.2µM | –
CCN(CC)CCCC(C)Nc1cc(/C=C/c2ccccc2Cl)nc2cc(Cl)ccc12 (centres undefined) | · | · | · | · | –[12.7 µM] | ·
CCOC(=O)c1c(C)n(C)c2cc(Br)c(OC)cc12 | – | – | – | – | – | –
